PKA-R2B activ = activates the human PKA-R2B holoenzyme complex | P22694+P31323 | PKA-R2B holoenzyme dissociation, Cy5-IP20 fluorescence polarization; R2B truncated from residue 108, S112A mutant; 0% DMSO only, 100% 113 µM cGMP | activation, % at 11.4 µM | hit rate 0.079% among 340,000 | AID 504700;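 active = activation above a cutoff set at the mean over all compounds plus 3 SD, cut at about 18% in these data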;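 note: higher means more holoenzyme dissociation and a rise in polarization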
Target sequence (P31323 whole entry, looked up, other chains not shown, the tested form may be a part): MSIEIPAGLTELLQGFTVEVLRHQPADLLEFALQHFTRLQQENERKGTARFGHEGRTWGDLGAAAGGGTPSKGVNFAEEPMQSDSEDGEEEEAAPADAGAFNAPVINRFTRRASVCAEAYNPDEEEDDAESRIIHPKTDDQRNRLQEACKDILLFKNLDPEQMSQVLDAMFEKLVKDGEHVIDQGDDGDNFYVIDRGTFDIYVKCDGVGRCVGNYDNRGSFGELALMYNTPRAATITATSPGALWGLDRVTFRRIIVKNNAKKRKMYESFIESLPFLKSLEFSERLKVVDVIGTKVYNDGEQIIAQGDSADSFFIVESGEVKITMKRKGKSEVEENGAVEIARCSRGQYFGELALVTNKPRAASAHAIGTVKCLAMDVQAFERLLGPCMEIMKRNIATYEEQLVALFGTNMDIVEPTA
PKA-R1A activ = activators of PKA-R1A complex; P00514+P68181; PKA-R1A dissociation, Cy5-IP20 fluorescence polarization; scaled: DMSO 0%, 113 µM cGMP 100%; activation, % at 11.4 µM; hit rate 0.083% among 340,000;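 active = percent activation above the mean of all tested compounds plus 3 SD, cut at about 19% in these data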;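 note: higher means more PKAc released from R1A so a rise in polarization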
MsrA act = activates bovine MsrA enzyme | purified bovine MsrA, absorbance read-out | activation, % at 10.6 µM | hit rate 0.3% among 360,000 | AID 602163; in the data active = activation above about 7.5%;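 note: 0% = vehicle and 100% = reference activator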
MsrA inhibitor = inhibitors of bovine MsrA. purified bovine MsrA, absorbance read-out. inhibition, % at 15.5 µM. AID 651718. hit rate 0.75% among 360,000; in the data active = inhibition above about 4.5%;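 note: 0% = vehicle wells with enzyme and 100% = reference inhibitor wells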
Mot1-301 SUMO = blocks SUMOylation pathway, rescuing yeast Mot1-301 growth | S. cerevisiae Mot1-301 growth rescue, ATP luminescence, 38.5C; percent above DMSO median, 100 means doubled | growth rescue, % at 18.8 µM | hit rate 1% among 320,000 | AID 2716;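 active = every valid replicate shows activation above 250% relative to neutral control wells; inactive = the rest, any valid replicate at or below 250%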;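 note: OY570 slx delta 5 strain wells were the positive control but not used for scaling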
Active calls of the source: *; / = no result shown; ! = not active in a repeat. Shown are actives, neighbours in structure and some others; about 2% of the full set was active somewhere.

SMILES	PKA-R2B activ	PKA-R1A activ	MsrA act	MsrA inhibitor	Mot1-301 SUMO
CC12CCC3c4ccc(OCCCO)c([N+](=O)[O-])c4CCC3C1CCC2=O (stereo unspecified)	/	/	/	2	/
Cc1ccc(/C=N/NC(=O)c2cccc(NC(=O)c3ccccc3C)c2)o1	-6	-5	1	1	-4
O=Cc1ccc([B-](F)(F)F)o1	/	/	/	0	/
O=C(NCc1cccs1)c1ccc2nc([C@@H]3O[C@H](CO)[C@H](O)[C@H](O)[C@H]3O)[nH]c2c1	/	/	-2	1	/
COc1cc(Br)cc(C=Nc2cccc(C(F)(F)F)c2)c1O	13	2	-2	0	326*
COC(=O)C(C)Sc1nc2c(c(=O)n(C)c(=O)n2C)n1CCC(C)C (stereo unspecified)	2	0	-4	0	961*
O=C(O)CN(c1ccccn1)S(=O)(=O)c1ccccc1	-10	1	-2	2	-12
Cc1ccc(CC(=O)N2CCN(S(=O)(=O)c3ccccc3)CC2)cc1C	-9	2	-10	4.6*	4
O=C1NC(=O)C(c2ccccc2)(c2ccccc2)N1	5	0	-6	0	332*!
CCc1ccccc1NC(=O)N1CCCC(CCC(=O)N(C)CCc2ccccn2)C1 (stereo unspecified)	6	-2	-2	0	-12
O=C(O)/C(=C\c1ccc(Cl)cc1)c1ccc(S(=O)(=O)N2CCCC2)s1	2	8	-15	0	-1
COc1cc(/C=N/NS(=O)(=O)c2ccc(C)cc2)ccc1OCc1cccc(C(=O)O)c1	-4	-1	-2	1	733*
COCCCN1CC(=O)N2C(c3ccc(OC)c(OC)c3)c3[nH]c4ccccc4c3C[C@H]2C1=O (stereo partly specified)	-1	1	-2	-1	305*
COC(=O)c1[nH]c2ccc(F)cc2c1NS(=O)(=O)c1ccc(OC)cc1	3	1	-5	0	348*
O=C(CCCN1CCN(c2ccccn2)CC1)c1ccc(F)cc1	8	6	1	-2	351*
CCOC(=O)c1cnc2c(OC)cccc2c1N1CCN(c2ccccn2)CC1	2	-1	-4	2	-7
COc1ccc(C=NNC(=S)NN=Cc2ccc(OC)c(OC)c2)cc1OC	5	4	1	5.7*	/
COc1ccc(S(N)(=O)=O)cc1-c1nnc2c3ccccc3c(C)nn12	1	0	-2	1	304*
Nc1ccn([C@@H]2O[C@H](C(=O)N[C@H](Cc3ccccc3)C(=O)Nc3ccc4scnc4c3)[C@@H](O)[C@H]2O)c(=O)n1	/	/	/	1	/
Cc1cc(C)c2c(=O)n(CC(=O)NCCCN3CCOCC3)sc2n1	-5	4	1	/	353*
CCOc1ccc(S(=O)(=O)N2CCN(C(=S)NC3CC3)CC2)cc1	8	-10	-3	-1	139
COc1ccc(NC(=O)/C=C/c2cccc(F)c2)cn1	-6	-6	0	0	18
O=c1sc(N2CCN(c3ccccc3F)CC2)nc2ccsc12	-7	-8	-1	0	-5
Cc1nc(-c2ccc(Cl)cc2)sc1C1(C)CC(c2ccc(OC(F)(F)F)cc2)=NO1 (stereo unspecified)	3	-4	0	1	-1
CN(C(=O)C1Cc2c(-c3ccc(Cl)cc3)ccnc2O1)c1ccccc1 (stereo unspecified)	/	/	0	1	/
SMILES	PKA-R2B activ	PKA-R1A activ	MsrA act	MsrA inhibitor	Mot1-301 SUMO
COc1ccc(CN(C)C(=O)[C@@H](Cc2ccccc2)NC(=O)[C@H]2O[C@@H](n3ccc(N)nc3=O)[C@H](O)[C@@H]2O)cc1OC	/	/	/	0	/
COc1cc2c(=O)n(CCC(=O)NCC3CCCO3)c(=O)n(CC(=O)Nc3ccc(F)cc3)c2cc1OC (stereo unspecified)	9	-3	-1	0	284*
CCOCCn1c2ccccc2c2nc3ccccc3nc21	3	5	-2	4.7*	-24
CCCC(=O)OCC(=O)Nc1cc([N+](=O)[O-])ccc1OC	-6	-7	-9	4.6*	5
Cc1ccc(S(=O)(=O)N(Cc2cc3cc4c(cc3[nH]c2=O)OCCO4)CC2CCCO2)cc1 (stereo unspecified)	-5	-1	-3	1	332*
COc1ccc(NC(=O)OC[C@@H]2CSCCS(=O)(=O)N2)cc1	/	/	/	2	/
CC1(C)CC(=O)C(C(N)=NC(=O)c2ccccc2)=C(O)C1	1	-4	-2	-1	7
Cn1cc(/C=N/n2cnc3sc4c(c3c2=O)CCCC4)c2ccccc21	-5	-2	-1	2	293
CC(=O)c1ccc(NC(=S)N2CCCCCC2)cc1	3	2	-4	2	161
CC(=O)C1=CCC(c2ccc(Cl)c(Cl)c2)N(S(=O)(=O)c2ccc(C)cc2)C1 (stereo unspecified)	/	/	-4	1	/

Screening results: PubChem BioAssay, several laboratories
